According to PubChem BioAssay (NCI):
This is part of a sample that, as a whole, favours compounds with a hit. Of some 79,000 tested, about 15% had one in any assay. A number with no mark means an inactive call. Cut-off read from the data, not from the text of the source: active = growth inhibition above about 70%; inactive = the rest.

Experiment: NCI Yeast Anticancer Drug Screen. Data for the sgs1 mgt1 strain (AID 161);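 note: 0% = growth of cultures given vehicle only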
Settings: S. cerevisiae sgs1 mgt1 strain, hits give high values; at 50.0 µM unless noted
How it was run: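 Test agents were incubated with a DNA-repair-mutant yeast strain. Growth was then read and compared against vehicle-treated controls.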

SMILES | growth inhibition [%]
O=C(C1=CCCCC1)c1ccc(-c2ccccc2)cc1 | 2.25
c1ccc2c(c1)C(=NCCCN1CCCCCCC1)c1cccn1-2 | 29.1
Cn1cnc([N+](=O)[O-])c1Sc1nc2cc(Cl)c(F)cc2[nH]1 | -31.9
COCCCC(=O)CNC(C)C | -8.75
O=C(CCS(=O)(=O)CCC(=O)c1ccc2ccccc2c1)c1ccc2ccccc2c1 | -2.4
NC(=O)Nc1ccccc1-c1ccccc1 | 13.8
Nc1nc(N)c2nc(SC34CC5CC(CC(C5)C3)C4)c(N)nc2n1 | -7.1
CC(C)(O)CCNc1ncnc2c1ncn2C1OC(CO)C(O)C1O (configuration not stated) | 9.7
OC(CN1CCCC1)c1ccccc1 (configuration not stated) | 15.9
O=C1c2ccccc2C(=O)N1CN1C(=O)c2ccccc2S1(=O)=O | 29.4
COc1ccccc1N=C(N)N/N=C/c1c[nH]c2ccccc12 | -9.6
CC(=O)Nc1nc(SCc2ccccc2)c2[nH]cnc2n1 | 0.6
CC1=CCCC2C(C=O)(C1)CC(C)C2(CO)CC/C(=C/CO)CO (configuration not stated) | -5.5
CCCCC(C)(C)SCCC(=O)O | 14.9
CCCCCC[N+](C)(C)C | 2.7
CC(=NCCCCN=C(C)c1cc(O)cc(Br)c1O)c1cc(O)cc(Br)c1O.[Co] | 12.3
CN(Cc1cnc2nc(N)nc(N)c2n1)c1ccc(C(=O)NC(CCC(=O)OCc2c(Cl)cccc2Cl)C(=O)OCc2c(Cl)cccc2Cl)cc1 (configuration not stated) | 28.5
